Compound activity deposited in PubChem by National Center for Advancing Translational Sciences (NCATS).
NS1 inh – qHTS Assay for Inhibitors of Influenza NS1 Protein Function | 0.4% of 270,000 active | Potency, µM (titrated, usually from 46.1 µM), without a hit: at the top dose activity, positive = more growth; calls by dose curve; also: potency is read from the fitted curve at half-maximal effect; actives are rising curves; nearly all actives have a fitted effect of over 50% in size
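Compounds were scored for reversing the slow growth caused by influenza A NS1 in S. cerevisiae, measured by optical density at 600 nm. Assay medium contained 2% galactose at pH 6.0; NS1-free yeast of the same strain were the positive control.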
Pf growth 48h – Primary qHTS for delayed death inhibitors of the malarial parasite plastid, 48 hour incubation; AID 504832, 2011; Potency, µM (highest dose often 28.7 µM), for inactives: at the highest dose activity change, negative = inhibition, most hits filed as inhibitors; 5.9% of 310,000 active; P. falciparum luciferase growth in erythrocytes, 48 h; also: potency is read from the fitted curve at half-maximal effect; % is scaled to controls: 0 for no effect and ±100 for the full control effect
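Compounds are pin-transferred into medium, infected erythrocytes (2% hematocrit, 0.1% parasitemia final) are added, and plates sit one parasite generation at 37 C in 5% CO2. Detection reagent is then added and luminescence measured.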
Pf growth 96h – Primary qHTS for delayed death inhibitors of the malarial parasite plastid, 96 hour incubation. Potency, µM (highest dose often 28.7 µM), for the others: at the top dose activity change, negative = inhibition, most hits filed as inhibitors. P. falciparum luciferase reporter growth, 96 h. AID 504834, 2011. 6.9% of 320,000 active; also: potency is read from the fitted curve at half-maximal effect; % is scaled to controls: 0 for no effect and ±100 for the full control effect
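Luminescence readout: decreased luciferase signal marks inhibited growth of reporter-expressing P. falciparum in infected red cells (2% hematocrit, 0.05% parasitemia final), exposed to compound two generations (96 h, 37 C, 5% CO2).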
Shiga inhibitor – A qHTS for Small Molecule Inhibitors of Shiga Toxin. Vero cells, Shiga toxin protein synthesis inhibition reporter. inhibition, % at 38.7 µM. 9.2% of 290,000 active. AID 2315, 2010; in the data active = inhibition mostly above about 28%, no sharp cut-off; inactive = mostly below about 43%; also: 0% is about no effect
CHX counter – Cycloheximide Counterscreen for Small Molecule Inhibitors of Shiga Toxin | 12% of 300,000 active | AID 2314, 2010 | max response, % | cell reporter, cycloheximide protein synthesis inhibition counterscreen; in the data active = max response mostly above about 13%, no sharp cut-off; inactive = mostly below about 14%; also: read at 38.3 µM for the half of the compounds with a filed dose; 0% is about no effect
* = called active by the depositor; ? = inconclusive; . = not tested or not shown; [ ] = remark or other dose. The list is not random: actives were taken first. Their share in the collection is about 21%. Unless noted, calls follow the shape of the dose curve; as a rule, active = well fitted inhibition curve with a large enough effect; inconclusive = small, poorly fitted or top-dose-only effect, or another doubt; inactive = no such curve, though single readings can be large or run the other way.

SMILES	NS1 inh	Pf growth 48h	Pf growth 96h	Shiga inhibitor	CHX counter
O=C(CCCCCn1c(=O)[nH]c2ccsc2c1=O)N1CCCCC1	-9%	12µM*	?	1	-1
C=CCSc1nnc(CCc2ccccc2)n1N	.	48%	?	.	.
Cc1ccc(/C=C/C(=O)Nc2ccc(Oc3ccccc3)cc2)o1	-8%	5%	?	54	26*
Nc1nc(CSc2nc3ccccc3s2)nc(N2CCCCC2)n1	-8%	?	33%	7	2
COc1ccc(OC)c(NS(=O)(=O)c2ccc3c(c2)CCC(=O)N3)c1	?	-2%	3%	-8	-5
Cc1nc2c(-c3ccccc3)c(C)nn2c(N)c1-c1ccccc1	-20%	125%	?	29*	49*
Cc1cc(C(=O)Nc2ccc(S(=O)(=O)N3CCCC3)cc2)cs1	-25%	?	.	22	7
C=CCn1c(SCC(=O)Nc2ccc(-c3nc4ccc(C)cc4s3)cc2)nnc1-c1ccncc1	-1%	127%	?	39	19*
COc1ccc(OC)c(S(=O)(=O)Nc2ccc(CC(=O)O)cc2)c1	3%	5%	13µM*	-9	-1
Cc1cc(C)n(CCN(C)C(=O)CCc2nnc(CCC3CCCCC3)o2)n1	1%	-14%	22%	91*	38*
Cc1nc(-c2ccccc2)nc2[nH]ccc(=O)c12	3%	.	13%	45	34*
O=C(N/C(=C\c1cccc([N+](=O)[O-])c1)C(=O)N1CCCCC1)c1cccs1	8%	?	-8%	10	2
CC1CN(C(=O)CCC(=O)NCCc2ccccc2)c2ccccc2O1 (stereo not given)	-18%	1%	?	35*	25*
CN(C1CCCCC1)S(=O)(=O)c1ccc(NC(=O)c2ccc(Br)o2)cc1	-2%	?	9%	-1	7
Cc1ccc(NC(=S)NCc2ccccc2)cc1S(=O)(=O)N1CCCCC1	?	?	?	11	17
CC(=O)C1=C(C)NC(SCC(=O)c2ccc(F)cc2)=C(C#N)C1CC(C)C (stereo not given)	?	?	8.3µM*	88*	63*
CCOc1cc(NC(=O)c2ccccc2C)c(OCC)cc1NC(=O)C1=Cc2ccccc2OC1	5%	1%	17%	-7	6
COc1cc(-c2nnc(-c3cccs3)o2)cc(OC)c1OC	-6%	-19%	.	16	2
COc1ccc2nc(NC(=O)/C=C/c3ccc4c(c3)OCO4)sc2c1	4%	-1%	1.9µM*	18	4
Cc1cc(C#N)c(C)n1-c1cc(C(F)(F)F)ccc1N1CCOCC1	-52%	?	?	-14	-3
NC(=O)C1CCN(c2nc(C3CC3)nc3c2nnn3Cc2ccccc2Cl)CC1	-9%	?	-8%[5.75 µM]	-16	10
c1ccc2[nH]c(-c3ccnc4ccccc34)nc2c1	-11%	23%	?	32	27*
N=c1c(C(=O)NCc2ccc3c(c2)OCO3)cc2c(=O)n3ccccc3nc2n1Cc1cccnc1	4%	10µM*	3%	-4	-2
COc1ccc(S(=O)(=O)N2CCC(C(=O)N3CCc4ccccc4C3)CC2)cc1Cl	?	.	?	23	28*
Cc1ccc(CSc2ccc3nnc(-c4ccccn4)n3n2)cc1	.	2.9µM*	10µM*	-10	0
SMILES	NS1 inh	Pf growth 48h	Pf growth 96h	Shiga inhibitor	CHX counter
Cc1cccc(N(CC(=O)NC(C)(C)C)C(=O)CS(=O)CC(=O)Nc2ccc(F)cc2)c1 (stereo not given)	0%	-5%	-23%	-4	-3
COc1cccc(/C=N/Nc2ncnc3c2ncn3Cc2ccccc2)c1O	?	1.9µM*	2.3µM*	-5	-2
CCOC(=O)C1=C(C)N=c2s/c(=C\c3cccc(OCC(=O)O)c3)c(=O)n2C1c1ccccc1OC (stereo not given)	2%	?	?	-6	-2
O=c1[nH]cc(S(=O)(=O)Nc2ccc3c(c2)OCO3)c(=O)[nH]1	.	7%	23%	.	.
C/C(=N\NC(=S)NCCc1ccccc1)c1cccs1	-22%	?	-2%	24	17*
O=S(=O)(c1ccc2ccccc2c1)N(CC(O)CN1CCOCC1)c1ccccc1 (stereo not given)	-3%	-31%	30%	-11	-4
COc1ccc(-c2nnc(SCC(=O)N3CCCCC3)o2)cc1	-1%	12%	-14%	26	12
